# Measured values reported in ChEMBL document CHEMBL3988442, “University of Dundee, Small-Polar-MMV Screening Library” (2021).
# About 300 (0.45%) of roughly 67,000 compounds showed an effect of 50% or more. This excerpt belongs to a sample that is enriched for strong results.
# Biological target: Polyketide synthase Pks13 (Mycobacterium tuberculosis (strain ATCC 25618 / H37Rv)) (UniProt I6X8D2)
# Assay: Mycobacterium tuberculosis Polyketide synthase 13 Thioesterase (PKS13)
# Format: functional
# Parameters: scale not given: in the data most compounds retested in dose-response had high values
# Conditions: 30 µM
# Chain of Polyketide synthase Pks13 (Mycobacterium tuberculosis (strain ATCC 25618 / H37Rv)) (I6X8D2 whole entry): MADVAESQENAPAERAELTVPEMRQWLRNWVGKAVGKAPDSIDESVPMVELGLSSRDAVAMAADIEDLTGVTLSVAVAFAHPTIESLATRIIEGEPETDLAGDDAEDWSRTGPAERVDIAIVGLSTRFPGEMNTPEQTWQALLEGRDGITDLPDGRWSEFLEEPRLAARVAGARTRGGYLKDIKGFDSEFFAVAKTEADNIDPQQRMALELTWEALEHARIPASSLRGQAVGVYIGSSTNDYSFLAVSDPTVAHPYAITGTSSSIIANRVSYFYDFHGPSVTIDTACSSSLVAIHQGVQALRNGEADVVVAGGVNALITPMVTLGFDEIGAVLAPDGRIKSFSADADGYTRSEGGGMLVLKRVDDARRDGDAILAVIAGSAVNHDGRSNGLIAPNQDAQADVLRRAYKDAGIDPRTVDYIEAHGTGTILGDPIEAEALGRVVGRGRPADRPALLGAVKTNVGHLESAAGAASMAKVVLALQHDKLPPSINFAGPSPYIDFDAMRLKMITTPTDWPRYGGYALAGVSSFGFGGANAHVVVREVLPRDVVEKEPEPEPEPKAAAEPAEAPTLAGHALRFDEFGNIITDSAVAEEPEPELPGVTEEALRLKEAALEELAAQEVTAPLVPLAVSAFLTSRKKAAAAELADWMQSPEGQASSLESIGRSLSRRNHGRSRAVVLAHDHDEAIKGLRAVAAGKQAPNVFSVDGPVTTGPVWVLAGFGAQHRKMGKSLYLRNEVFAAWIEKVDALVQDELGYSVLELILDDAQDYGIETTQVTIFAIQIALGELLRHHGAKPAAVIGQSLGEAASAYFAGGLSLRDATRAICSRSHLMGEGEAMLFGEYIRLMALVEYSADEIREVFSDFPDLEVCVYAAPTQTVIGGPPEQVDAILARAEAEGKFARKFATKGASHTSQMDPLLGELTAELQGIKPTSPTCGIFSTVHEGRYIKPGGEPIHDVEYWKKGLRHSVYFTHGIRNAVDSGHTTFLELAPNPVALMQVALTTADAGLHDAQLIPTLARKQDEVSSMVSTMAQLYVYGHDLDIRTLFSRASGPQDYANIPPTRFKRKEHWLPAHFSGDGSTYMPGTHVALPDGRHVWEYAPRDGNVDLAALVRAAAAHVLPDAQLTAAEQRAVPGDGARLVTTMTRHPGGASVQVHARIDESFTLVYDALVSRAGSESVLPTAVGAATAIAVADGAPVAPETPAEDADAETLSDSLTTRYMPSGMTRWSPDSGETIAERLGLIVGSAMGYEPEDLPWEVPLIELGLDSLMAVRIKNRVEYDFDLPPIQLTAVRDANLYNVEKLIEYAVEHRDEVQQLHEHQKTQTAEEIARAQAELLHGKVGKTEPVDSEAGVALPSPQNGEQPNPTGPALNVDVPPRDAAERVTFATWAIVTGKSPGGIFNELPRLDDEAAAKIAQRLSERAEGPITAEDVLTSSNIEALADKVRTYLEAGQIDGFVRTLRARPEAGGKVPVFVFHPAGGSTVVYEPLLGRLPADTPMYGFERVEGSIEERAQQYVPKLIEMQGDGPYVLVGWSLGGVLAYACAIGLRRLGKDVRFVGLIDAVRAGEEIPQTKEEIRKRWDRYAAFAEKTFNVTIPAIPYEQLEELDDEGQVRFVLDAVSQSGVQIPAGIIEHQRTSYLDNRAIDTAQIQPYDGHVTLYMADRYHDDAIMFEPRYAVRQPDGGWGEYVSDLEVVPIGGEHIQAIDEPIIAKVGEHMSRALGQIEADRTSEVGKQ
row,Compound,Percent Effect [%]
1,CN1CCC(NC(=O)c2cc(F)cc(Cl)c2O)C1=O (stereo not drawn),54
2,CCc1ccc(CN2CC[C@H]3C[C@H](c4nnc(C)[nH]4)O[C@@H]3C2)o1,32
3,CS(=O)(=O)N1CC[C@H]2OCC[C@@]2(C(=O)NCc2ccccn2)C1,-5.05
4,CN1CCCC[C@@H]2[C@H]1[C@@H](c1ccccc1)CCN2C(=O)c1cccnc1,9.14
5,CNC(=O)c1cnc(/C=C/c2cc(OC)c(OC)c(OC)c2)s1,17.9
6,O=C(c1cc2c([nH]c1=O)CCC2)N1CCCC1c1ccc(F)cc1 (stereo not drawn),-4.09
7,Cc1ccccc1-n1cc(CN(C)C[C@@H]2CCCN3CCCC[C@H]23)cn1,-16.8
8,Cc1noc(C)c1CN1C[C@H](OCC2CCN(C)CC2)[C@H]2COC[C@H]21,-13.4
9,Cc1nc(CC(=O)NCCN2CCC(c3ccccc3C)C2)cs1 (stereo not drawn),5.3
10,Cn1cc(CN2CCO[C@@H]3CN(C4CCCC4)C[C@@H]3C2)cn1,-3.52
11,CC[C@H](C)[C@H](N)C(=O)Nc1nc(-c2cnc(N(C)CCO)nc2)cs1,27.2
12,NC(=O)c1ccccc1-n1cc(-c2cccc(C(=O)O)c2)cn1,61.5
13,c1cncc(COC[C@H]2CC[C@H]3[C@H](CCN3Cc3cccs3)O2)c1,-37.9
14,O=C(O)C1c2nc[nH]c2CCN1Cc1cc(-c2ccccc2)no1 (stereo not drawn),-11.2
15,CN1CCN(C(=O)[C@@H]2CCO[C@@H]3CCN(c4ncccn4)C[C@@H]32)CC1,-7.46
16,c1cnc(N2CCOCC3(CCCN(CC4CC4)C3)C2)cn1 (stereo not drawn),2.73
17,COc1ccc(CC(C)Nc2cccc(SC)c2)cc1 (stereo not drawn),57.2
18,O=S(=O)(NCC1CCN(c2cnccn2)CC1)c1cccs1,45.5
19,CC1(c2[nH]ncc2C(N)=O)CCN(c2ncccn2)CC1,-9.79
20,Cc1ccc2nc(-c3cnc(N)nc3)cc(C(=O)N(C)C)c2c1,1.85
21,Cc1noc(C)c1CCC(=O)NCC1(O)CCCN(c2ccccn2)C1 (stereo not drawn),9.52
22,Cc1ccc(C(=O)N2CCC3(CC2)c2ccccc2[C@@H](N)[C@@H]3O)c(=O)[nH]1,70
23,CC(C)CNC(=O)c1cc(C2CC2)nc2c1c(C1CCCN1)nn2C (stereo not drawn),-19.7
24,CC(NC(=O)CN(C)S(C)(=O)=O)c1nnc2n1CCCCC2 (stereo not drawn),76.2
25,Cn1cc(Br)c(C(=O)NCCn2cc(Br)cn2)n1,-18.6
26,COC(=O)NCC(=O)NCC(C)(C)c1cccc(Br)c1,-17.5
27,COCCN1C(=O)[C@]2(CC[C@@H]3CN(Cc4ccccc4F)C[C@@H]32)N=C1C,-17.4

row,Compound,Percent Effect [%]
1,CC(C)OCc1ccc(CNc2cncc(-n3cccn3)n2)cc1,16.5
2,CNC(=O)c1cc2c(nc1NCC(C)C)CCN(CC1CC1)CC2,51.6
3,O=C1CC(c2ccco2)c2sc(C(=O)O)c(-c3ccccc3)c2N1 (stereo not drawn),65.6
4,N[C@@H]1c2ccccc2C2(CCN(C(=O)c3ccccc3O)CC2)[C@H]1O,1.94
5,O=C1CC(NCc2cnc(C3CCCCC3)nc2)CN1c1ccccc1 (stereo not drawn),-18
6,O=C(Cc1ccccn1)N1CCN2C[C@H](Oc3cccc(F)c3)C[C@H]2C1,-20.8
7,O=C(c1ccc(-n2ccnc2)cc1)N1CCCC1,-36.5
8,CCn1cc(-c2cc(-c3cc(CN(C)C)cs3)nc(N)c2C#N)c(C)n1,76.9
9,Cc1cc(S(=O)(=O)Nc2cccc(I)c2)sc1C(=O)O,70
10,O=C(CSc1ccccn1)N1C[C@H]2CC[C@@H]1CN(Cc1cscn1)C2,-9.36
11,Cc1noc(CNc2ccc(CC(=O)N3CCSCC3)cc2)n1,70.3
12,CCS(=O)(=O)N1C[C@@H]2CN(Cc3ccco3)CCO[C@@H]2C1,-0.26
13,COC(=O)CNC(=O)c1nc(Cl)sc1C(C)C,-1.24
14,COCC(=O)N1CCC(c2cc(C(F)(F)F)n3ccnc3n2)CC1,61.5
15,CCCn1ncc(CN2C[C@@H]3CCCN3C[C@@H]2Cc2ccccc2)c1C,21.5
16,Cn1cc(C[C@H]2[C@H](N3CCOCC3)CCN2c2ncc(F)cn2)cn1,56
17,O=S(=O)(c1ccccc1)N1C[C@@H]2COC[C@]2(CN2CCOCC2)C1,27.2
18,c1cncc(OC[C@]23COC[C@H]2CN(Cc2nccs2)C3)c1,-6.85
19,O=C(C1CC(F)(F)C1)N1C[C@@H]2CN(Cc3ccoc3)CCO[C@@H]2C1,-7.81
20,COCCNc1nc2c(c(NCc3ccncc3)n1)CCNCC2,-8.09
21,CCC1=N[C@@]2(CC[C@@H]3CN(C(=O)Nc4ccccc4)C[C@@H]32)C(=O)N1C,7.9
22,CCc1cc(C(=O)N2CCC(c3cc4ncccc4cn3)CC2)on1,16.1
23,CN(C)C(=O)c1nc(-c2ccc(S(C)(=O)=O)cc2)c2ccccn12,48.7
24,Cn1cnc(-c2nc(C(=O)NCC3CCCO3)c3ccccn23)c1 (stereo not drawn),5.5
25,CCn1ncc2c1C(COCC1CC1)CN(C(=O)c1cccs1)C2 (stereo not drawn),-31.9
26,c1coc(CN2C[C@@H]3OCCN(CCN4CCCC4)[C@@H]3C2)c1,-17.4
